Assay results reported in publication PMC4336329 (PLoS ONE, 2015).
The campaign covered roughly 310,000 compounds. About 14,000 (4.5%) showed an effect of 50% or more. Effects have a minus sign here. For the sample, strong results were picked, then their nearest neighbours and some compounds at random.

Target: human ether-à-go-go-related gene (hERG) potassium channel (human, UniProt Q12809)
Test: primary screen, population patch clamp on CHO cells stably expressing hERG; higher = less effect of the substance
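Also: peak tail current of the secondary pulse compared with the same well before compound.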

Sequence of human ether-à-go-go-related gene (hERG) potassium channel (Q12809 whole entry, looked up): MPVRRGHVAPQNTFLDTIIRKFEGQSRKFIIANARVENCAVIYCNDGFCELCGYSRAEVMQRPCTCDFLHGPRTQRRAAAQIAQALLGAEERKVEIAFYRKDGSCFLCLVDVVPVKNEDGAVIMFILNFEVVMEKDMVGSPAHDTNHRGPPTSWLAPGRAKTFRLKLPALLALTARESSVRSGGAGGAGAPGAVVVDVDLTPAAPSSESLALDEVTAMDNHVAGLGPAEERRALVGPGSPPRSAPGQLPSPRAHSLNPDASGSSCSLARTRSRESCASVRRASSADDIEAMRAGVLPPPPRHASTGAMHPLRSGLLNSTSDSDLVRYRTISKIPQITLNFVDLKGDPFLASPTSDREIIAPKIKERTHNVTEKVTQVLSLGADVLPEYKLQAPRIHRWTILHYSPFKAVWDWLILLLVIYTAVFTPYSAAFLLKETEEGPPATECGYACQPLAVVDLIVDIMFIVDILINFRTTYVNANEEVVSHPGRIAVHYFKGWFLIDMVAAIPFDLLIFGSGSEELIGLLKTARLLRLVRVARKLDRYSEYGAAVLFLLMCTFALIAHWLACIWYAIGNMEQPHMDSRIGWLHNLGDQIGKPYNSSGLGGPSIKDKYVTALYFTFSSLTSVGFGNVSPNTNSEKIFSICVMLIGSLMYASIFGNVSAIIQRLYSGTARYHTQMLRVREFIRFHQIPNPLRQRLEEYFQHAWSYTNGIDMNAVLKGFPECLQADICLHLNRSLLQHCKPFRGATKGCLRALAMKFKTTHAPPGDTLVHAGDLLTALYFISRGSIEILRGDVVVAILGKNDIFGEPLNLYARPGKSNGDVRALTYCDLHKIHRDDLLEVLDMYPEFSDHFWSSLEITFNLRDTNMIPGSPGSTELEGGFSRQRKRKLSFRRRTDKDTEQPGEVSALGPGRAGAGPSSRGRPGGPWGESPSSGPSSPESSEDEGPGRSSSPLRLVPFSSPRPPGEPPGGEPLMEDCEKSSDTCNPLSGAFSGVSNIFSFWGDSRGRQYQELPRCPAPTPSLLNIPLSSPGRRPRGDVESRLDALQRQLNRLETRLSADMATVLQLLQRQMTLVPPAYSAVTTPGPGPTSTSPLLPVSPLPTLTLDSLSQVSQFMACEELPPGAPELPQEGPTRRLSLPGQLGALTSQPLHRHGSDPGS

| SMILES | hERG current change (%, negative = inhibition) at 10uM [%] |
| --- | --- |
| COc1ccc(CNc2ccc(Cl)cc2)cc1Cn1ccnc1 | -20.3 |
| COc1ccc2oc(C(=O)OCC(=O)N3CC(C)OC(C)C3)c(C)c2c1 (stereo not drawn) | -0.998 |
| CCCCN(C)C(=O)CSc1nc(NCc2ccc(OC)cc2)c2ccccc2n1 | -71 |
| CCCCC(=O)Nc1ccc(NC(=O)c2ccco2)cn1 | 10.1 |
| CC(CNC(=O)c1ccc(C#N)cc1)NC(=O)c1ccc(C#N)cc1 (stereo not drawn) | -76.6 |
| CCC(=O)c1ccc(N2CCN(C(=O)c3cccc(F)c3)CC2)c(F)c1 | -41.6 |
| CCN1CCN(Cc2cc(=O)oc3ccc(C)cc23)CC1 | -3.04 |
| CCOc1ccccc1N1CC(C(=O)N2CCc3ccccc3C2)CC1=O (stereo not drawn) | -19.4 |
| COc1ccccc1N1CCN(C(=O)CSc2nc3ccccc3nc2N2CCCCC2)CC1 | 19 |
| O=C(NCCN1C(=O)S/C(=C\c2ccccc2)C1=O)C1CCN(S(=O)(=O)c2cccs2)CC1 | -23.8 |
| CCN(CC)CCN(C(=O)c1ccc(S(=O)(=O)N(CC)c2ccccc2)cc1)c1nc2c(OC)ccc(OC)c2s1.Cl | -27 |
| N#Cc1cc2sc3nnc(-c4ccncc4)n3c2cc1C#N | -54 |
| COc1cccc(OCc2cc(C(=O)N3CCC(c4ccncc4)CC3)no2)c1 | -40.9 |
| CCOC(=O)c1nc(C)n(-c2cc(OC)c(Cl)cc2Cl)n1 | 5.95 |
| O=C(NCCc1nc2ccccc2[nH]1)/C(=C/c1ccc2c(c1)OCO2)NC(=O)c1ccccc1Cl | -80.6 |
| COc1ccc(C(=O)C2CCCN(Cc3cnc(C)s3)C2)cc1OC (stereo not drawn) | -5.12 |
| COC(=O)CNC(=O)c1c(-c2ccccc2Cl)noc1C | -5.68 |
| CCCCCOC(=O)C1=C(C)NC(=O)NC1c1ccc(OC)cc1 (stereo not drawn) | 5.95 |
| C1=C(CCNc2ncnc3c2cnn3-c2ccccc2)CCCC1 | 8.79 |
| Cc1ccc(NC(=O)Nc2cccc(Cl)c2)c(C(=O)O)c1 | 19.6 |
| CCCN1CNC(=S)N(CCc2ccccc2)C1 | 8.83 |

| SMILES | hERG current change (%, negative = inhibition) at 10uM [%] |
| --- | --- |
| CCOC(=O)C1(CC2CCCCO2)CCN(Cc2cn[nH]c2-c2cccc(F)c2)CC1 (stereo not drawn) | -53.9 |
| Cl.OCCN1CCN(CC(O)COCc2ccc3c(c2)OCO3)CC1 (stereo not drawn) | -1.01 |
| Cn1c(=O)c2c(nc(CN3CCN(c4ccc(F)cc4)CC3)n2Cc2ccccc2F)n(C)c1=O | -6.93 |
| CN(CC(=O)NCc1ccncc1)S(=O)(=O)c1ccc(Br)cc1 | -13.4 |
| COc1ccc(OCc2cc(C(=O)N3CCCCCC3)no2)c(Cl)c1 | -11.7 |
| O=C(/C=C/c1ccc([N+](=O)[O-])cc1)NC1CC2CCC1C2 (stereo not drawn) | -67.8 |
| O=C(N/N=C/c1cn(-c2ccccc2)nc1-c1cc2ccccc2o1)c1c[nH]c2ccccc12 | 13.2 |
| COc1ccc(NC(=O)CSc2nnc(CNC(=O)c3ccco3)o2)cc1 | 11.8 |
| N#C/C(=N\Nc1ccc(Cl)cc1)C(=N)N1CCCCC1 | -31.1 |
| COc1ccc(C(=O)/C=C/c2ccc(OC)c(CN3CCOCC3)c2)cc1 | -56.3 |
| Cc1c(CCO)sc[n+]1CC(=O)OCCC12CC3CC(CC(C3)C1)C2.[Cl-] | 11.8 |
| CCCCC(=O)Nc1cc(Cl)ccc1C(=O)O | 27.6 |
| CN(CC(=O)Nc1ccc(C(N)=O)cc1)CC(=O)Nc1ccccc1Cl | -5.04 |
| CCCc1cnc(NCCNCC(O)COc2ccc(Cl)c(Cl)c2)nc1 (stereo not drawn) | -71.2 |
| Cc1ccc(NC(=O)C2CCN(C(=O)[C@@H]3Cc4ccccc4CN3)CC2)cc1 | -67.3 |
| Clc1ccc(C[n+]2cc(-c3ccccc3)n3c2CCCCC3)c(Cl)c1.[Br-] | -74.4 |
| COC(=O)c1cn(S(=O)(=O)c2ccccc2)c2ccccc12 | 13 |
| O=C(CSc1n[nH]c(=O)[nH]c1=O)N/N=C/c1ccccc1 | 8.14 |
| CC(C)OCCCNC(=O)c1cn(C)c2ccc(S(=O)(=O)N(C)C3CCCCC3)cc2c1=O | -22 |
| C=CCn1c(COc2ccccc2)nnc1SC(C)C(=O)N/N=C/c1cc(Cl)ccc1O (stereo not drawn) | 0.335 |
| COc1cccc(NC(=O)C2C3C=CC(C3)C2C(=O)O)c1 (stereo not drawn) | 8.61 |

| SMILES | hERG current change (%, negative = inhibition) at 10uM [%] |
| --- | --- |
| O=C(CCC(=O)N1CCSc2ccccc21)NCCc1ccccc1 | -30.5 |
| CCN(C(=O)COC(=O)c1cccnc1Nc1cccc(C(F)(F)F)c1)C1CCS(=O)(=O)C1 (stereo not drawn) | -51 |
| Cc1nc2scc(C)n2c(=O)c1S(=O)(=O)NCCc1ccc(Cl)cc1 | 7.69 |
| CCC(C(=O)NC(C)(C)C)N(Cc1ccco1)C(=O)CNS(=O)(=O)c1ccc(OC)cc1 (stereo not drawn) | 7.49 |
| Cn1c(=O)c2c(nc(NCc3ccco3)n2CC(O)CO)n(C)c1=O (stereo not drawn) | 22.1 |
| COc1ccccc1Nc1nc(-c2sc(NC(=O)CC(C)C)nc2C)cs1 | 5.43 |
| Cn1nnnc1SCC(=O)NCc1ccc2c(c1)OCO2 | 31.4 |
| COc1ccccc1CCC(=O)Nc1cc(S(=O)(=O)N2CCCCC2)ccc1N1CCN(C)CC1 | -26.5 |
| OCC1(CCc2ccccc2)CCN(Cc2cccn2-c2cccnc2)CC1 | -49.4 |
| CCc1c(C)[nH]c2c1C(=O)C(CN1CCOCC1)CC2.Cl (stereo not drawn) | -7.67 |
| COc1ccc2c(c1)c(C(=O)N/N=C/c1ccc(O)c(O)c1)c(C)n2C | 9.18 |
| Cc1nnc(Nc2ccc(O)cc2)[nH]c1=O | 27.7 |
| Cc1cc(N2CCN(Cc3cn(C)nc3-c3cccc(Cl)c3)CC2)cc(C)n1 | -65 |
| CCOC(=O)c1c(NC(=O)C2CCCO2)sc(C(=O)OC(C)(C)C)c1C (stereo not drawn) | 9.29 |
| COc1ccccc1NC(=O)c1sc2nc(Cc3ccccc3)cc(C(F)(F)F)c2c1N | -7.85 |
| C[C@H](CCC(=O)O)[C@H]1CC[C@H]2[C@@H]3[C@H](O)C[C@@H]4C[C@H](O)CC[C@]4(C)[C@H]3CC[C@]12C | 13.8 |
| COc1ccc(Cl)cc1NC(=O)C(C)Sc1nnc(C2CC2)n1C1CC1 (stereo not drawn) | -69.5 |
| O=C(Nc1cccc(C(=O)O)c1)/C(=C\c1ccco1)NC(=O)c1ccc(Br)o1 | -28.1 |
| O=C(OCC1OC(n2ccc(=O)[nH]c2=O)C(O)C1OC(=O)c1ccccc1)c1ccccc1 (stereo not drawn) | -67.9 |
| COc1ccccc1NC(=O)N1CCN(c2ccc3nncn3n2)CC1 | -23.1 |
| CSc1ccc(CN(C)Cc2nc3cc(C(F)(F)F)ccc3c(=O)[nH]2)cc1 | 12.9 |
